Measurements as given in PubChem BioAssay (NCI).
The panel holds about 83,000 compounds, 20% with a hit somewhere; the sample as a whole holds those more often.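 The test compound was applied at a single concentration to cells in 96-well plates for 48 hours, and percent growth was recorded.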 Values without a mark were called inactive. Active and inactive are the calls of the source. Rule for the calls: active = growth percent below 10; inactive = the rest.

Experiments:
Assay in all cases: NCI-60 one-dose screen, 48 h (100 = growth as untreated, 0 = no growth, -100 = all killed)
Conditions in all cases: 10 µM unless noted
[1] = system: NCI-H226 lung
[2] = system: NCI-H322M lung
[3] = system: HOP-62 NSCLC
[4] = system: NCI-H460 lung
[5] = system: HOP-92 NSCLC
[6] = system: NCI-H522 lung
[7] = system: A549/ATCC NSCLC
[8] = system: 786-0 renal
[9] = system: COLO 205 colon
[10] = system: DU-145 prostate
[11] = system: K-562 leukemia
[12] = system: MALME-3M melanoma
[13] = system: MDA-MB-231 breast
[14] = system: RXF 393 renal
[15] = system: SF-268 CNS
[16] = system: SF-295 CNS
[17] = system: SF-539 CNS
[18] = system: UACC-257 melanoma
[19] = system: M14 melanoma
[20] = system: HCT-15 colon

Structure (SMILES) | growth [1] | growth [2] | growth [3] | growth [4] | growth [5] | growth [6] | growth [7] | growth [8] | growth [9] | growth [10] | growth [11] | growth [12] | growth [13] | growth [14] | growth [15] | growth [16] | growth [17] | growth [18] | growth [19] | growth [20]
C#Cc1nc(C2=C(C)C(=O)/C(=N/OC(C)=O)C2)cs1 | 107% | 101% | 88.5% | 98.5% | 50% | 82.6% | 96.3% | -94.5% (active) | 119% | 85.7% | 84% | 86.1% | 30.3% | 85.1% | 82.2% | 56.1% | 58.4% | 86.5% | 85.2% | 88.1%
CCOC(=O)c1c(Nc2ccccc2)nn2c(N)c(C#N)c(-c3ccc(F)cc3)nc12 | 90.6% | 101% | 91.7% | 86.8% | 99.5% | 90.5% | 96.1% | 80.8% | 93.4% | 83.2% | 52.3% | 91.8% | 78.6% | 84.9% | 85.6% | 86.5% | 88.1% | 101% | 91.2% | 69.8%
COc1ccc(C(=O)/C=C/c2ccc(Oc3nc(NCCO)nc(N4CCOCC4)n3)c(OC)c2)cc1 | 92.9% | 96.6% | 106% | 79.8% | 104% | 66.4% | 103% | 100% | 114% | 95% | 6.9% (active) | 84.7% | 85.3% | 108% | 85.5% | 104% | 82.5% | 89.9% | 86.8% | 36.2%
COc1ccc(/C=N/NC(=O)c2[nH]c3ccc(Br)cc3c2-c2ccccc2)s1 | 47.8% | 50.8% | 47.6% | 3.58% (active) | 52.1% | -30.1% (active) | 31.5% | 11.4% | -55.8% (active) | 20.4% | 10.8% | 55.5% | 3.89% (active) | 80.9% | 39.7% | 15.6% | 1.16% (active) | 47% | 6.17% (active) | 12%
CSc1ccc2c(c1)N(C(=O)/C(C#N)=C/c1c[nH]c3ccccc13)c1ccccc1S2 | 50.4% | 86.1% | 59.9% | 45.5% | 44.1% | 5.48% (active) | 47.3% | 50% | 40.8% | 51.3% | 16.4% | 55.7% | 53.2% | 38.8% | 55.8% | 15% | 7.54% (active) | 57% | 29.5% | 27.3%
N[C@@H](Cc1cn(-c2ccnc3ccccc23)nn1)C(=O)O | 109% | 102% | 95.1% | 112% | 101% | 101% | 101% | 104% | 112% | 110% | 107% | 95.5% | 97.5% | 121% | 103% | 104% | 93% | 106% | 108% | 114%
Cc1nc(-c2cc3ccccc3oc2=O)ccc1C(=O)/C=C/c1ccccn1 | 88.7% | 86.3% | 103% | 41.1% | 80.3% | 58.6% | 66.5% | 6.4% (active) | 94.7% | 47.3% | 7.22% (active) | 88.3% | 12.8% | 32.3% | 78.5% | 71.1% | 2.25% (active) | 101% | 80.2% | -33.3% (active)
c1ccc2c(NCCCn3ccnc3)c3oc4ccccc4c3nc2c1 | -1.35% (active) | -13.4% (active) | 19.5% | -19.3% (active) | -23.7% (active) | -23.1% (active) | 10.5% | 2.46% (active) | -30.9% (active) | -17.2% (active) | 5.89% (active) | 1.01% (active) | -10% (active) | -33.3% (active) | 10.7% | 5.7% (active) | 4.46% (active) | 16.4% | 2.76% (active) | -6.93% (active)
Fc1ccc(-c2cc3nc(C(Cl)Cl)nc(-c4ccc(Cl)cc4)n3n2)cc1 | 78.9% | -44.9% (active) | -25.8% (active) | -66.3% (active) | 24.7% | 30.3% | -58.2% (active) | 47.4% | -56.6% (active) | -23% (active) | 24.3% | 37.4% | 7.4% (active) | -55.5% (active) | 26.2% | 9.78% (active) | 21% | 39.1% | 22.3% | 12.1%
Clc1ccc2oc3c(NCCCn4ccnc4)c4ccccc4nc3c2c1 | 40% | 41.5% | 66.2% | -25.9% (active) | 47.2% | 48.3% | 32.7% | 6.65% (active) | 55.2% | 21.9% | 4.86% (active) | 57.1% | 27.1% | 23.9% | 38.3% | 30.2% | 24.3% | 78.3% | 49.7% | 13%
OC1CCN(CCCOc2c3ccc(Cl)cc3nc3c2oc2ccc(Cl)cc23)CC1 | 2.57% (active) | 15% | 41% | -75.2% (active) | 9.66% (active) | 9.65% (active) | -52.9% (active) | -99% (active) | -11.1% (active) | -97.5% (active) | -51.7% (active) | -66.6% (active) | 24.5% | -80.4% (active) | 27.4% | 17.8% | -74.1% (active) | -13.4% (active) | -93.8% (active) | -83% (active)
N#Cc1nc(-c2ccccc2)oc1N1CCC(CO)C1 (configuration not stated) | 92.6% | 88.4% | 107% | 103% | 129% | 97.8% | 95.2% | 101% | 116% | 104% | 114% | 94.3% | 101% | 100% | 97.7% | 105% | 93.9% | 105% | 106% | 104%
COC(=O)c1ccc(NC(=S)N2CCc3ccc([N+](=O)[O-])cc3C2)cc1O | 100% | 101% | 91.3% | 114% | 99.7% | 99% | 106% | 109% | 105% | 112% | 110% | 95.4% | 94.5% | 110% | 103% | 102% | 103% | 109% | 102% | 99.7%
Cc1ccc(C(=O)Nc2cccc(C(F)(F)F)c2)cc1Nc1nc(-c2cnccn2)nc2c1cnn2C | 71.6% | 73% | 46.6% | 69.9% | 35.3% | 73.2% | 70.8% | 74% | – | 96.6% | 3.86% (active) | -15.3% (active) | 25.3% | 78% | 81.8% | 79% | 60.6% | 26.1% | 15.7% | 81.3%
C#Cc1nc(C2=C(C)C(OC(=O)CCC(=O)O)CC2)cs1 (configuration not stated) | 106% | 104% | 111% | 107% | 106% | 101% | 90.7% | -86.5% (active) | – | 106% | 104% | 107% | 104% | 113% | 99.9% | 108% | 100% | 102% | 103% | 99.8%
C=CCSc1ccc2c(c1)C(N1CCNCC1)=Nc1ccccc1O2 | 87.4% [8.25 µM] | 85.6% [8.25 µM] | 84.7% [8.25 µM] | 85.7% [8.25 µM] | 34.2% [8.25 µM] | 74% [8.25 µM] | 71.7% [8.25 µM] | 60.4% [8.25 µM] | – | 90.8% [8.25 µM] | 29.3% [8.25 µM] | 86.6% [8.25 µM] | 77.8% [8.25 µM] | 63% [8.25 µM] | 74.8% [8.25 µM] | 85.1% [8.25 µM] | 74.1% [8.25 µM] | 83% [8.25 µM] | 83.4% [8.25 µM] | 85.3% [8.25 µM]
